High-throughput results as filed in PubChem BioAssay.
KDM5B inh: blocks human KDM5B histone demethylase activity | KDM5B demethylase, FDH-coupled NADH fluorescence (FDH is formaldehyde dehydrogenase) | Potency, µM (highest dose often 57.7 µM), actives largely listed as inhibitors | 220,000 compounds, 2.6% hits; active means well fitted inhibition curve with a large enough effect; further: nearly all actives have a fitted effect of over 70% in size
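Measured: NADH fluorescence change, 30 min, RT. System: KDM5BΔAP 200 nM final, H3K4me3 peptide, α-KG, Fe(II), ascorbate, NAD⁺ plus FDH, pH 7.5 HEPES. Compounds: titrated, 10 min pre-incubation with enzyme.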
Of the large screens only hits and unclear results are named; the others gave an inactive call. Only a selection was taken, and hits are over-represented in it overall.

Cc1ccc(S(=O)(=O)N2CCC(C(=O)N3CCC(CCc4ccccc4)CC3)CC2)c(C)c1	none
Cc1ccc(-c2cn3c(n2)CO[C@@H](CNC(C)C)C3)cc1	none
O=C1CC2(CCN([S+](=O)([O-])c3cccc(C(F)(F)F)c3)CC2)Oc2ccccc21	none
Cn1c(SCC(=O)NC2CCCCC2)nnc1-c1cccnc1	none
COc1ccccc1Nc1cc(C(=O)NCc2cccnc2)c2ccccc2n1	none
CN(Cc1ccccc1)Cc1cc(C[C@@H]2C[C@H](NC(=O)C3CCC3)C2(C)C)no1	none
CC(C)(C)C(=O)N1CC[C@@H](CC(=O)O)[C@@H](CC2=NCCc3ccc(C(C)(C)C)cc32)C1	none
CC(Sc1nc(NC2CC2)c2ccccc2n1)C(=O)N1CCCC1 (centres undefined)	none
Cn1ccnc1SCC(=O)Nc1sc2c(c1C#N)CCC(C(C)(C)C)C2 (centres undefined)	none
CNc1ccc(OC2CCN(C(=O)COC)CC2)nc1	KDM5B inh 28µM
COc1cc(C)cc(C(C(=O)O)N2CCN(c3cnccn3)CC2)c1OC (centres undefined)	KDM5B inh 28.2µM
Cc1oc(-c2cccc(C(F)(F)F)c2)nc1CN1CCCC(CO)C1 (centres undefined)	none
CCc1ccc(CN2CCCC(CNC(=O)c3cccc(OC)c3OC)C2)o1 (centres undefined)	none
COc1ccc(N2C(=O)C(C)(C)CS2(=O)=O)cc1S(=O)(=O)NCCc1ccccc1F	none
CCS(=O)(=O)Nc1ccc(N2CCN(c3cccc(C(F)(F)F)c3)CC2)c(C(=O)O)c1	none
O=C(CCC1CCN(S(=O)(=O)c2ccccc2)CC1)NCc1ccccc1	KDM5B inh 22µM
COc1ccc(-c2nccn3cc(C(=O)NCc4nc5ccccc5n4C)nc23)cc1	KDM5B inh 7.9µM
COc1ccc(-c2noc(-c3ccc(Br)o3)n2)cc1	none
COC(=O)c1ccc(OC(=O)c2ccc3c(c2)NC(=O)CS3)cc1	none
Cc1nc2cc(-c3ccccc3)nn2c(C)c1CC(=O)NCCc1ccccc1	none
CCN(CC)C(=O)c1c(-c2ccc(F)cc2)noc1[C@H](C)O	none
Cc1ccc(C(=O)NCCN2CCCC2)cc1	none
O/N=C/c1ccc(-n2ccnc2)cc1	none
COc1cccc(-c2nc(N3CCOCC3)cc3c2CN(CC(F)(F)F)C3=O)c1OC	KDM5B inh 32µM
COc1ccc(CN2CCOc3nc(-c4cccc(C(F)(F)F)c4)ncc3C2=O)cc1	none
O=C(Nc1ccc(C(F)(F)F)cc1)C1CCN(/C=C/C(=O)C(F)(F)F)CC1	none
C=CCNC(=O)NC(=O)CN(C)CCCOc1ccccc1	none
CNC(=O)c1cccc(-c2cnc3[nH]cc(CC(=O)N(C)C)c3c2)c1	none
COCc1nnc2n1CCC(NC(=O)C1(c3ccc(OC)cc3)CC1)CC2 (centres undefined)	none
CC(C)NC(=O)c1cc(-c2ccc(Cl)cc2Cl)nc2c1cnn2C	KDM5B inh 89µM
COc1cc(F)c(S(=O)(=O)N2CCC(C(N)=O)CC2)cc1OC	none
CCN(Cc1ccc(C(=O)NCCC(=O)N2CCCC2)cc1)C(C)C	none
O=C(NC1CCCCC1)c1ccncc1	none
CC(=O)c1ccc(NC(=O)N2C[C@@H]3C[C@H](C2)c2ccc(NC(=O)Nc4cccc(C#N)c4)c(=O)n2C3)cc1	none
O=C1CN(C(=O)Cc2c[nH]c3ncc(-c4ccccc4)cc23)CCN1	KDM5B inh 40µM
Cc1ccc(C(=O)NCCCN2CCCC2)cc1	none
Cc1ccccc1-n1cc(CN(C)Cc2nc(-c3ccc(C(F)(F)F)cc3)no2)cn1	none
Cc1ccc(C(=O)N2CCC(n3cc(-c4nc(C5CC5)no4)nn3)C2)s1 (centres undefined)	none
Cc1nc2ccc(C(=O)NCC3CCN(C(C)C)C3)cc2nc1C (centres undefined)	none
Cc1cn2nc(C(=O)NCc3ccc(F)cc3F)cc2c(=O)[nH]1	none
C#CCNC(=O)c1ccc2nccn2c1	KDM5B inh 141µM
COc1ccc(CN2CCNc3cnc(Nc4ccccc4)cc3C2)cc1O	KDM5B inh 39.8µM
COc1ccc(Nc2cc(C)nc3nc(-c4ccc(C)cc4)nn23)c(OC)c1	none
c1csc(-c2nc(N3CCCC3)c3ccccc3n2)c1	none
O=C(CSc1nnc(-c2ccncc2)n1-c1ccc(Cl)cc1)c1c[nH]c(C(=O)N2CCCC2)c1	none
Cn1nccc1C(O)c1cc2n(n1)CCN(CC(=O)NCc1ccco1)C2 (centres undefined)	none
CC(C)C(=O)Nc1ccc(Br)cc1Br	none
CSc1ccc(C(C)NC(=O)c2ccccc2F)cc1 (centres undefined)	none
O=C(Nc1ccc(F)cc1)C1Sc2nnc(-c3ccccc3)n2NC12CCCCC2 (centres undefined)	none
CC(Sc1nnc(C2CC2)n1-c1ccccc1)c1nnc(-c2ccc(F)cc2)o1 (centres undefined)	none
COc1cc(F)ccc1-c1cn(C)c(=O)n2cc(CN3CCNC(=O)C3)nc12	none
CCOc1cccc2cc(-c3csc(Nc4cc(OC)ccc4OC)n3)c(=O)oc12	none
CC(C)c1nnc2ccc(N3CCC(C(=O)Nc4ccccc4N4CCCC4)CC3)nn12	none
Cc1ccc(-c2noc([C@@H]3Cc4nc[nH]c4CN3C(=O)c3ccc(F)cc3)n2)cc1	none
CC(C)c1noc(CCCC(=O)NC(C)c2cccs2)n1 (centres undefined)	none
COC(=O)c1ccccc1NC(=O)c1cc(C)nc2c1c(C)nn2-c1ccc(C)cc1	none
COCCNC(=O)c1ccc2c(c1)N(C)C(CC(=O)NC(C)(C)CO)CO2 (centres undefined)	KDM5B inh 32µM
COc1cccc(CN2CC(Oc3ccccc3C(=O)NCc3ccccc3)C2)c1	none
COc1ccc(C(=O)Oc2cc(C)ccc2Cl)cc1OC	none
CCn1ncc(C(=O)Nc2ccc(F)cc2)c1C	none
CCCNC(=O)N1CC[C@@H](CC(=O)O)[C@@H](CC2=NCCc3cc(F)ccc32)C1	KDM5B inh 32µM
COc1ccccc1C(=O)N1C[C@@H](F)C[C@H]1C(=O)N1CCOCC1	none
COc1ccc(CN2CCCCCNC(=O)CC2c2ccccc2)cc1Cn1ccnc1 (centres undefined)	none
CNc1c(NS(=O)(=O)c2c(C)noc2C)c(=O)oc2ccccc12	none
CCN(CC)CCNC(=O)c1cc(C(C)(C)C)cc(C(C)(C)C)c1	none
COCCNC(=O)CCCN1C(=O)COc2ccc(C(=O)COc3ccccc3OC)cc21	none
CCn1nc(C(=O)Nc2cc(Cl)ccc2OC)c2ccccc2c1=O	none
COc1ccccc1CC(=O)NC1CCN(C(=O)c2cc3c(=O)[nH]c(C)cn3n2)CC1	none
Cc1nnc(-c2cc(-c3cccnc3)ccn2)n1C1CCCCC1	none
CCN(CC)CCCNC(=O)C(C)C1CCN(C(=O)c2ccc3nc(-c4ccccc4)oc3c2)CC1 (centres undefined)	none
CCNC(=O)N1Cc2[nH]cnc2C[C@H]1c1nc(-c2ccc(F)c(Cl)c2)no1	KDM5B inh 39.8µM
Cn1c(=O)c2c(nc(Cl)n2CC(=O)N(C2CC2)C2CCS(=O)(=O)C2)n(C)c1=O (centres undefined)	none
Cc1nn(C)c(C)c1C(=O)NCc1cc(Cl)c2c(c1)OCCCO2	none
COc1ccccc1-c1nc(C#N)c(N2CCN(C(=O)c3cccs3)CC2)o1	none
CCOC(=O)Nc1ccc(NS(=O)(=O)c2cc(F)cc(F)c2)cc1	none
O=C(Nc1ccc(N2CCC(c3ccccc3)C2)c(C(=O)O)c1)c1cccc(Cl)c1 (centres undefined)	none
COCCNC(=O)C1(C)CCCc2cnc(Nc3ccccc3)nc21 (centres undefined)	none
CC(C)C(=O)N1CCN(c2ccccc2NC(=O)C2(c3ccccc3)CCCC2)CC1	none
CCc1cnc(N2CCC(Oc3cnc4c(ccn4CCN[S+](C)(=O)[O-])c3)CC2)nc1	KDM5B inh 28µM
S=c1n(/N=C/c2ccc(Br)cc2)cnn1Cc1ccccc1Cl	none
